Laboratory results as given in PubChem BioAssay (NCI).
Compounds without any hit were thinned out: in the full panel of roughly 83,000, 20% have a hit.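 Activity criterion: percent growth below 10, measured after cells in 96-well plates were exposed to a single compound concentration for 48 hours.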 A number with no mark means an inactive call. Active and inactive are the calls of the source.

How the values were obtained:
Assay in all cases: NCI-60 one-dose screen, 48 h (100 = growth as untreated, 0 = no growth, -100 = all killed)
Settings in all cases: 10 µM unless noted
DU-145 prostate = system: DU-145 prostate
K-562 leukemia = system: K-562 leukemia
MALME-3M melanoma = system: MALME-3M melanoma
MDA-MB-231 breast = system: MDA-MB-231 breast
RXF 393 renal = system: RXF 393 renal
SF-268 CNS = system: SF-268 CNS
SF-295 CNS = system: SF-295 CNS
SF-539 CNS = system: SF-539 CNS
UACC-257 melanoma = system: UACC-257 melanoma
M14 melanoma = system: M14 melanoma
HCT-15 colon = system: HCT-15 colon
HT29 colon = system: HT29 colon
SNB-75 CNS = system: SNB-75 CNS
SNB-19 CNS = system: SNB-19 CNS
U251 CNS = system: U251 CNS
PC-3 prostate = system: PC-3 prostate
SK-MEL-5 melanoma = system: SK-MEL-5 melanoma
UACC-62 melanoma = system: UACC-62 melanoma
LOX IMVI melanoma = system: LOX IMVI melanoma
SK-MEL-28 melanoma = system: SK-MEL-28 melanoma

Structure (SMILES)	growth (DU-145 prostate)	growth (K-562 leukemia)	growth (MALME-3M melanoma)	growth (MDA-MB-231 breast)	growth (RXF 393 renal)	growth (SF-268 CNS)	growth (SF-295 CNS)	growth (SF-539 CNS)	growth (UACC-257 melanoma)	growth (M14 melanoma)	growth (HCT-15 colon)	growth (HT29 colon)	growth (SNB-75 CNS)	growth (SNB-19 CNS)	growth (U251 CNS)	growth (PC-3 prostate)	growth (SK-MEL-5 melanoma)	growth (UACC-62 melanoma)	growth (LOX IMVI melanoma)	growth (SK-MEL-28 melanoma)
CCOC(=O)c1nn(C2CCCCO2)c2ccc(NS(=O)(=O)c3ccc(C)cc3)cc12 (stereo not given)	106%	82.8%	102%	94.2%	119%	96.2%	99.7%	105%	97%	101%	105%	102%	80.5%	99.6%	90.6%	92.6%	98.7%	86.6%	99.3%	101%
Cc1cccc(C[C@H](NC(=O)Nc2ccc(Cl)cc2F)C(=O)N[C@@H]2C(=O)N3C[C@H](OC(=O)CCN(C)C)C[C@H]3C(=O)N3CCCC[C@H]3C(=O)N[C@@H](C)C(=O)N3C[C@H](C)C[C@H]3C(=O)O[C@H]2C)c1	23.7%	15.8%	27.1%	1.21% (active)	18.7%	24.8%	7.95% (active)	35.6%	16.3%	16.5%	64.8%	5.77% (active)	13.5%	21.3%	22.9%	16.7%	6.65% (active)	13.4%	23.9%	25.8%
CCCCN(CCCC)CC(O)c1ccc(OCc2ccccc2)c2ccccc12 (stereo not given)	89.6%	-4.85% (active)	58.6%	74.9%	106%	74.5%	48.6%	101%	90.2%	72.2%	69.7%	19.1%	80.4%	96.7%	98.2%	63.6%	101%	95.5%	60.8%	109%
CC1(C)CC[C@]2(C(=O)O)CC[C@]3(C)[C@H](CC[C@@H]4[C@@]5(C)CCC(=O)C(C)(C)[C@@H]5CC[C@]43C)[C@H]2[C@H]1OC(=O)C(F)(F)F	-53.4% [100 µM] (active)	1.66% [100 µM] (active)	-65% [100 µM] (active)	-62.3% [100 µM] (active)	-82.1% [100 µM] (active)	-92.4% [100 µM] (active)	-62.5% [100 µM] (active)	-86% [100 µM] (active)	-87% [100 µM] (active)	-35.2% [100 µM] (active)	-64% [100 µM] (active)	-37.7% [100 µM] (active)	-36.5% [100 µM] (active)	-78.4% [100 µM] (active)	-71.4% [100 µM] (active)	-56.4% [100 µM] (active)	-94.2% [100 µM] (active)	-85.2% [100 µM] (active)	-99.1% [100 µM] (active)	-58.5% [100 µM] (active)
O=C(Nc1ccc(Nc2ccncc2)cc1)c1ccc([N+](=O)[O-])cc1	68.7%	19.5%	59.1%	93.5%	91.6%	91.9%	79.6%	88.8%	96.9%	65.1%	77.5%	63.4%	92%	80.1%	38%	70%	73.1%	15.4%	62.3%	84.9%
c1coc2occoc=2o1	111%	99.1%	103%	108%	117%	105%	99.1%	95.2%	106%	101%	102%	106%	97.4%	107%	101%	96.8%	97.2%	102%	102%	112%
CC(=O)CC(=O)SC1=NCCS1	121%	104%	140%	112%	122%	102%	109%	102%	98.8%	113%	100%	105%	109%	107%	102%	89.9%	112%	115%	97.7%	115%
Cc1ccc(NC(=S)/N=c2/n(-c3ccccc3)nc3n2CCN3C2=NCCN2)cc1	111%	121%	113%	92.9%	101%	109%	99.3%	102%	109%	82.8%	107%	99.1%	80.6%	119%	108%	85.6%	101%	99.2%	108%	108%
COc1ccc(OC)c([N+](=O)[O-])c1C(=O)CNC(C)=O	109%	103%	112%	98.4%	101%	102%	95.2%	101%	105%	107%	95.8%	109%	107%	93.5%	97%	101%	101%	95.8%	103%	114%
CCCCCCCCCCCCCC[n+]1cccc(C(N)=O)c1	27.8%	9.03% (active)	-33.9% (active)	-22.9% (active)	-41.4% (active)	-24.2% (active)	-30.9% (active)	-5.92% (active)	24.3%	-38.8% (active)	67.6%	0.436% (active)	-57.2% (active)	-69.4% (active)	-72.7% (active)	-29% (active)	-90.9% (active)	1.18% (active)	15.7%	28.5%
CCN(CC)c1ccc2cc(C(Nc3ccc(Cl)cc3)c3nnnn3C(C)(C)C)c(=O)oc2c1 (stereo not given)	93.6%	78.9%	98.1%	90.8%	86.9%	80.6%	95.9%	94.8%	92.2%	97.6%	91.8%	90.7%	68.5%	87%	82.6%	71.5%	80%	70%	72.4%	95.8%
CCOC(=O)COc1ccc2c(c1)O/C(=C\c1ccc(O)cc1)C2=O	106%	106%	102%	117%	114%	94.2%	101%	102%	105%	103%	101%	108%	87.7%	102%	107%	112%	102%	98.9%	97.9%	106%
CC1(C)CC[C@]2(C(N)=O)CC[C@]3(C)C(=CC[C@@H]4[C@@]5(C)C/C(=C/c6ccncc6)C(=O)C(C)(C)[C@@H]5CC[C@]43C)[C@@H]2C1	-36.4% [100 µM] (active)	3.83% [100 µM] (active)	-84.9% [100 µM] (active)	-75% [100 µM] (active)	-52.5% [100 µM] (active)	-37.2% [100 µM] (active)	-64.4% [100 µM] (active)	-68.1% [100 µM] (active)	-58.6% [100 µM] (active)	-24.4% [100 µM] (active)	-49.7% [100 µM] (active)	-65.4% [100 µM] (active)	-86.4% [100 µM] (active)	-83.8% [100 µM] (active)	-81.1% [100 µM] (active)	-33.5% [100 µM] (active)	-71.1% [100 µM] (active)	-79.7% [100 µM] (active)	-51.4% [100 µM] (active)	-64.7% [100 µM] (active)
Cc1cnc(N)nc1OCCNC(=O)c1cccc(-c2ccc(S(=O)(=O)Nc3ccc4c(c3)N(C(=O)C3CC3)CCC4)cc2)c1	90.2%	58.8%	120%	89.5%	88.3%	74.5%	77.9%	92%	84.1%	80.1%	96.4%	80.5%	57.3%	75.5%	88.4%	53.5%	23.8%	48.1%	88.5%	88.6%
